The target in experiment [1] is Retinoic acid receptor RXR-alpha (Homo sapiens) (UniProt P19793). Put plainly: qHTS assay to identify small molecule agonists of the RXR signaling pathway (AID 1159527; calls by dose curve; note: nearly all actives have a fitted effect of over 35% in size). Summed up: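 GeneBLAzer RXR-alpha-UAS-bla HEK 293T cells in 2% charcoal-stripped FBS medium were exposed to compounds for 16 hr at 37 C in agonist mode. Beta-lactamase reporter read as 460/530 nm FRET ratio after 2 hr substrate loading.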
On the technique in general: qHTS replaces the single test concentration by a dilution series.

The nature of experiment [2]: qHTS assay to identify small molecule agonists of the RXR signaling pathway - cell viability counter screen (AID 1159529). Note: nearly all actives have a fitted effect of over 50% in size. A digest of the protocol:
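RXR-alpha-UAS-bla HEK 293T cells in medium with 2% charcoal-stripped FBS were pre-incubated 5 hr, then compound-treated 16 hr at 37 C. Viability was read by CellTiter-Glo luminescence in the same wells as the beta-lactamase assay, with tetraoctyl ammonium bromide as positive control.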

A short description of experiment [3]: qHTS assay to identify small molecule antagonists of the retinoid acid receptor (RAR) signaling pathway - cell viability counter screen (AID 1159551). Note: nearly all actives have a fitted effect of over 35% in size. Summed up: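 Cells (C3RL4) are plated, incubated overnight, dosed with compound in DMSO, then given retinol at 1 uM final. After 6 h at 37 C, CellTiter-Glo is added and luminescence read following 30 min at room temperature.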

Experiment [4] is described as follows: qHTS assay to identify small molecule antagonists of the retinoic acid receptor (RAR) signaling pathway (AID 1159552; note: nearly all actives have a fitted effect of over 50% in size). Summed up:
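Retinol signaling pathway inhibitors screened in C3RL4 RARE-luciferase reporter cells seeded overnight at 37 C, then compounds added with 1 uM (final) retinol as pathway substrate. After 6 hr at 37 C, luciferase luminescence read after 30 min at room temperature.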

The nature of experiment [5]: qHTS assay to identify small molecule agonists of the retinoic acid receptor (RAR) signaling pathway (AID 1159553). As to conditions: C3RL4 RARE luciferase reporter, agonist, 6 h; activation: at 73.3 µM (top of the series). Summed up: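 Seed C3RL4 reporter cells at 1,000 per well and incubate overnight at 37 C. Add compounds in DMSO, incubate 6 hr. Add luciferase reagent, wait 30 min at room temperature, read luminescence.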

Experiment [6] in a line: qHTS assay to identify small molecule antagonists of the estrogen related receptor (ERR) signaling pathway from Tox21 library - cell viability counter screen (AID 1224834). Note: nearly all actives have a fitted effect of over 30% in size. Summed up: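 ERR cells, 2,000/well; 6 h settle at 37 C/5% CO2; pin-tool compound transfer in DMSO; 17.5 h at 37 C; CellTiter-Fluor, 30 min; fluorescence intensity.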
The target in experiment [7] is Luciferin 4-monooxygenase (Photinus pyralis) (UniProt P08659). Briefly: qHTS assay to identify small molecule inhibitors of firefly luciferase (AID 1224835). Note: nearly all actives have a fitted effect of over 25% in size. Summed up: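 Biochemical qHTS: compounds run as interplate titrations against purified firefly enzyme, with D-luciferin and ATP each at its KM concentration. Light output recorded by CCD imaging.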
A short description of experiment [8]: qHTS assay to identify small molecule agonists of the constitutive androstane receptor (CAR) signaling pathway - cell viability counter screen (AID 1224836). Note: nearly all actives have a fitted effect of over 45% in size. Summed up: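 HepG2 cells stably carrying hCAR and a CYP2B6-2.2kb reporter; 15-concentration compounds plus PK11195 (final 0.75 uM), 23 hr at 37 C/5% CO2. Viability read by CellTiter-Fluor fluorescence.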

Experiment [9] in a line: qHTS assay to identify small molecule antagonists of the constitutive androstane receptor (CAR) signaling pathway - cell viability counter screen (AID 1224837). Note: nearly all actives have a fitted effect of over 45% in size. Summed up: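 Viability was measured with CellTiter-Fluor in a HepG2 line carrying stably transfected hCAR and a CYP2B6-2.2kb construct. Cells were exposed for 23 hr at 37 C to 15 compound concentrations with 50 nM CITCO as agonist.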

Inconclusive results are not listed. Unmarked numbers belong to inactive results. Calls of active or inactive are those of the source. Unless noted, calls come from the whole dose curve; as a rule, active = well fitted curve in the direction sought with a large enough effect in the repeat runs; inconclusive = weak or mixed curves; inactive = no such curve, though single readings can be large; an effect the other way counts as inactive or inconclusive.
% is set by controls: 0 for no effect and ±100 for the full control effect.

Chain of Luciferin 4-monooxygenase (Photinus pyralis) (P08659 whole entry, looked up): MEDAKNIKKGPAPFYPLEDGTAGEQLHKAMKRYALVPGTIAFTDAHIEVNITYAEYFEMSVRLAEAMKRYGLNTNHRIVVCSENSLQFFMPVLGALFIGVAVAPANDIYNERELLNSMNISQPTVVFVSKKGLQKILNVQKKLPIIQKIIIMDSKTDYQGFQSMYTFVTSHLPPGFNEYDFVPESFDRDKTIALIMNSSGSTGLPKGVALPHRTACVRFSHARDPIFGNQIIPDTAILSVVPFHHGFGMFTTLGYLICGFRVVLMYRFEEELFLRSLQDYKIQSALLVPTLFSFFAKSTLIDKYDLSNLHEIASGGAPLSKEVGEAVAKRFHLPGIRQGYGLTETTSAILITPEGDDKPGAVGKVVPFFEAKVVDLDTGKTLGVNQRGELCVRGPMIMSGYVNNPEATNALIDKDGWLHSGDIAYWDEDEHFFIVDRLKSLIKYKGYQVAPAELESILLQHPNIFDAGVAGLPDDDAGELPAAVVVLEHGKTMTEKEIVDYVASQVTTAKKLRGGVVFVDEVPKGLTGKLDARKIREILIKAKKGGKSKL
Chain of Retinoic acid receptor RXR-alpha (Homo sapiens) (P19793 whole entry, looked up): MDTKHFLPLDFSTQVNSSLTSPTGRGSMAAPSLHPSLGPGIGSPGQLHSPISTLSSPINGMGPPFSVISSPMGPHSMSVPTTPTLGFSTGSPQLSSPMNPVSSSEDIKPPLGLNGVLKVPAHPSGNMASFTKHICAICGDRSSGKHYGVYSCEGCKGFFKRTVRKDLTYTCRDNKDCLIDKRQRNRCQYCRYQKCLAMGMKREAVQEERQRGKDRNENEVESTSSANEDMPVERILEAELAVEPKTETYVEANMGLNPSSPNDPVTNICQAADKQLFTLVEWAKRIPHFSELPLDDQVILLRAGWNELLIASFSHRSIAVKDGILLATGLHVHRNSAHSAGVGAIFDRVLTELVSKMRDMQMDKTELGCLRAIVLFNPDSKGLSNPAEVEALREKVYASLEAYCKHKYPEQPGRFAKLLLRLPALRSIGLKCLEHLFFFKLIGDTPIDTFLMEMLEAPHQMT

Regarding `C=CCCCCCCCCCCC`, the activation is 6.32% [at 6.98 µM] in [1] and 0.0107% [at 8.36 µM] in experiment [5]. Also, the activity change, negative = cytotoxicity in experiment [2] is 0.762% [at 6.97 µM]; in experiment [3], 5.5% [at 8.39 µM]; in experiment [9] it was 6.96% [at 8.39 µM]. For the same compound, in experiment [4], the activity, negative = inhibition was 18.9% [at 8.39 µM]. The viability change, negative = cytotoxic in experiment [6] was 0.22% [at 8.39 µM]; in [8], -0.862% [at 8.39 µM]. In addition, in [7], the activity change, negative = inhibition was 6.44% [at 10.5 µM].

Turning to `COC(OC)C(C)c1ccccc1` (configuration not stated), the Potency entry in experiment [1], in [4], in experiment [5], in experiment [6], in experiment [7] and in experiment [9] was “inactive” in each case. For the same compound, the outcome in experiment [2], in [3] and in experiment [8] was inactive.

Take `CCCCC(CC)C(=O)OC(C)C` (configuration not stated): the Potency entry in [1], in experiment [4], in experiment [5], in experiment [6], in experiment [7] and in [9] was “inactive” each time. Also, the outcome in experiment [2], in experiment [3] and in [8] was inactive.

Regarding `O=C1NC2NC(=O)NC2N1` (configuration not stated), the Potency result in experiment [1], in experiment [4], in experiment [5], in experiment [6], in [7] and in [9] was “inactive” each time. In addition, the result in [2], in [3] and in experiment [8] was inactive.

Turning to `FC(F)(F)c1ccc(Cl)cc1Cl`, the Potency result in experiment [1], in [4], in [6], in [7] and in [9] was “inactive” in each case. Moreover, the result in experiment [2], in experiment [3] and in experiment [8] was inactive. For the same compound, in experiment [5], the activation was 0.481% (active).

For the compound `C[CH2][Ge]([Cl])([CH2]C)[CH2]C`, the Potency entry in experiment [1], in experiment [4], in experiment [5], in experiment [6], in [7] and in experiment [9] was “inactive” each time. In addition, the result in experiment [2], in experiment [3] and in experiment [8] was inactive.

Take `COc1ccc(NS(=O)(=O)c2ccc(N)cc2)nn1`: the Potency result in experiment [1], in experiment [4], in experiment [5], in experiment [6], in experiment [7] and in experiment [9] was “inactive” in each case. Further, the call in experiment [2], in experiment [3] and in experiment [8] was inactive.

For the compound `Cc1ccccc1N1CCN(CCc2nnc3n2CCCC3)CC1`, the Potency result in [1], in experiment [4], in experiment [5], in experiment [6], in [7] and in experiment [9] was “inactive” throughout. For the same compound, the outcome in experiment [2], in experiment [3] and in experiment [8] was inactive.

On to `C=C(C)C(=O)OC1CC(C)CC(C)(C)C1` (configuration not stated), for which the Potency result in experiment [1], in experiment [4], in experiment [5], in experiment [6], in experiment [7] and in [9] was “inactive” in each case. In addition, the compound was classed as inactive in experiment [2], in experiment [3] and in experiment [8].

As for `Nc1ccc(S(=O)(=O)NC(=O)c2ccccc2)cc1`, the Potency entry in experiment [1], in experiment [4], in experiment [5], in experiment [6], in experiment [7] and in experiment [9] was “inactive” in each case. Moreover, the outcome in experiment [2], in experiment [3] and in experiment [8] was inactive.

On to `CN[C@@H]1[C@@H](O)[C@@H](O[C@@H]2[C@H](O)[C@H](O[C@H]3OC(CN)=CC[C@H]3N)[C@@H](N)C[C@H]2N)OCC1(C)O` (some centres not stated), for which the Potency result in [1], in experiment [4], in experiment [5], in experiment [6] and in experiment [7] was “inactive” throughout. The compound was called inactive in experiment [2] and in experiment [3].

Consider `C=C(C)C(=O)OCCCCCCOC(=O)C(=C)C`, for which the Potency entry in [1], in experiment [4], in [5], in [6], in [7] and in experiment [9] was “inactive” each time. Further, the outcome in [2], in experiment [3] and in experiment [8] was inactive.

`CO/N=C(/C(=O)N[C@@H]1C(=O)N2C(C(=O)O)=C(Cn3nnc(C)n3)CS[C@H]12)c1csc(N)n1`: the Potency entry in experiment [1], in experiment [4], in experiment [5], in [6], in experiment [7] and in experiment [9] was “inactive” each time. Also, the call in [2], in experiment [3] and in [8] was inactive.

`OCCCCCCCl`: the Potency result in [1], in [4], in [5], in experiment [6], in experiment [7] and in experiment [9] was “inactive” in each case. Further, the compound was called inactive in [2], in experiment [3] and in experiment [8].

As for `CC(C)(C)NCCO`, the Potency result in [1], in experiment [4], in experiment [5], in [6], in experiment [7] and in experiment [9] was “inactive” throughout. For the same compound, the compound was called inactive in [2], in experiment [3] and in experiment [8].

On to `CCN(CC)C(=O)C1CN2CCc3cc(OC)c(OC)cc3C2CC1OC(C)=O` (configuration not stated), for which the Potency entry in [1], in experiment [4], in [5], in experiment [6], in experiment [7] and in experiment [9] was “inactive” each time. The result in [2], in [3] and in [8] was inactive.

For `O=c1[nH]c(=O)c2[nH]c(=O)[nH]c2[nH]1`, the activation is 3.02% [at 6.98 µM] in experiment [1] and 0.0515% [at 8.36 µM] in experiment [5]. In addition, the activity change, negative = cytotoxicity is 9.18% [at 6.97 µM] in [2], -0.439% [at 8.39 µM] in experiment [3] and -10.7% [at 8.39 µM] in [9]. Moreover, the activity, negative = inhibition in [4] is 2.16% [at 8.39 µM]. In addition, the viability change, negative = cytotoxic is -1.5% [at 8.39 µM] in experiment [6] and -1.86% [at 8.39 µM] in experiment [8]. Also, the activity change, negative = inhibition in [7] is -3.23% [at 10.5 µM].

Take `C=CC(C)(O)CC/C=C(\C)CC` (configuration not stated): the Potency result in experiment [1], in experiment [4], in experiment [5], in experiment [6], in experiment [7] and in experiment [9] was “inactive” throughout. The outcome in [2], in experiment [3] and in experiment [8] was inactive.

As for `O=C1CC[C@H](C(=O)N2CCCCC2)N1`, the Potency result in [1], in experiment [4], in experiment [5], in [6], in [7] and in experiment [9] was “inactive” throughout. Further, the compound was called inactive in experiment [2], in [3] and in [8].

For `CC(C)COC(=O)CCCCC(=O)OCC(C)C`, the Potency result in experiment [1], in experiment [4], in [5], in [6], in experiment [7] and in experiment [9] was “inactive” throughout. Besides, the compound was classed as inactive in experiment [2], in [3] and in experiment [8].

Consider `Cc1ccccc1C(=O)N1CC/C(=N\OS(=O)(=O)O)c2ccc(Cl)cc21`, for which the Potency entry in experiment [1], in experiment [4], in experiment [5], in [6], in experiment [7] and in experiment [9] was “inactive” each time. The compound was classed as inactive in [2], in experiment [3] and in experiment [8].

As for `NC(=O)NC(=O)Cc1ccccc1`, the Potency result in experiment [1], in [4], in experiment [5], in experiment [6], in experiment [7] and in experiment [9] was “inactive” each time. Besides, the compound was classed as inactive in experiment [2], in experiment [3] and in [8].

Turning to `CCCCC/C=C/CC(=O)OC`, the Potency result in experiment [1], in experiment [4], in [5], in experiment [6], in experiment [7] and in [9] was “inactive” throughout. Further, the call in experiment [2], in experiment [3] and in [8] was inactive.

On to `F[Si-2](F)(F)(F)(F)F`, for which the Potency entry in [1], in experiment [4], in experiment [5], in experiment [6], in experiment [7] and in experiment [9] was “inactive” throughout. The call in experiment [2], in [3] and in [8] was inactive.

`CN[C@@H]1[C@H](O)[C@H](NC)[C@H]2O[C@@]3(O)C(=O)C[C@@H](C)O[C@H]3O[C@@H]2[C@H]1O`: the Potency entry in experiment [1], in experiment [4], in experiment [5], in experiment [6], in experiment [7] and in experiment [9] was “inactive” each time. Besides, the result in [2], in [3] and in experiment [8] was inactive.

Consider `CC(C)(CO)[C@@H](O)C(=O)NCCCO`, for which the Potency result in experiment [1], in experiment [4], in experiment [5], in [6], in [7] and in experiment [9] was “inactive” each time. In addition, the compound was called inactive in experiment [2], in experiment [3] and in experiment [8].

Source of the values: PubChem BioAssay (Tox21).
